Assay results from PubChem BioAssay (EPA / NIEHS).
Calls of active or inactive are those of the source. Rule for the calls: active = hit-call score of the fitted dose curve at least 0.9, where 1 is the maximum; inactive = score below 0.9.

Assays:
Conditions in all cases: mRNA level, 48 h; actives raise or lower the signal
[1] = read-out: Lipase C (LIPC), LIPC (gene 3990); assay: LTEA_HepaRG_LIPC: Life Technologies and Expression Analysis (LTEA) Assay for Lipase C (LIPC) using HepaRG (AID 2283514)
Procedure, shortened: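 Read-out is LIPC transcript level by TaqMan qRT-PCR, normalized to three housekeeping genes, after 48 h chemical treatment of human HepaRG liver cells. Curves span eight concentrations topping at 100 uM; activity in either direction scored relative to 0.5% DMSO.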

[2] = read-out: Lipoprotein lipase (LPL), LPL (gene 4023); assay: LTEA_HepaRG_LPL: Life Technologies and Expression Analysis (LTEA) Assay for Lipoprotein lipase (LPL) using HepaRG (AID 2283515)
Procedure, shortened: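 Read-out is LPL transcript level by qRT-PCR, normalized to three housekeeping genes and fitted bidirectionally against the DMSO control. Human HepaRG cells received chemicals for 48 h at up to 100 uM.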

[3] = read-out: MicroRNA 122 (MIR122), gene 406906; assay: LTEA_HepaRG_MIR122: Life Technologies and Expression Analysis (LTEA) Assay for MicroRNA 122 (MIR122) using HepaRG (AID 2283516); note: the transcript read is the microRNA miR-122
Procedure, shortened: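 Differentiated human HepaRG cells in serum-free induction medium exposed 48 h to 8 half-log concentrations from 100 uM in 0.5% DMSO, duplicate. MIR122 quantified by Fluidigm TaqMan qRT-PCR, normalised to ACTB, GAPDH, POLR2A; fold change fitted bidirectionally versus DMSO.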

[4] = read-out: matrix metalloproteinase-10 (MMP10), MMP10 (gene 4319); assay: LTEA_HepaRG_MMP10: Life Technologies and Expression Analysis (LTEA) Assay for matrix metalloproteinase-10 (MMP10) using HepaRG (AID 2283517)
Procedure, shortened: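 Gain or loss of MMP10 mRNA is fitted relative to the 0.5% DMSO vehicle. The human hepatic line HepaRG receives a 48-hour serum-free exposure, in duplicate, with a maximum concentration of 100 uM.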

MYC, MYC (gene 4609) = assay: LTEA_HepaRG_MYC: Life Technologies and Expression Analysis (LTEA) Assay for MYC using HepaRG (AID 2283518)
Procedure, shortened: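 MYC transcript changes, up or down relative to 0.5% DMSO, from TaqMan qRT-PCR normalized to three housekeeping genes. Human HepaRG cultures received chemicals for 48 h at eight half-log concentrations up to 100 uM, in duplicate.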

[5] = read-out: matrix metalloproteinase-3 (MMP3), MMP3 (gene 4314); assay: LTEA_HepaRG_MMP3: Life Technologies and Expression Analysis (LTEA) Assay for matrix metalloproteinase-3 (MMP3) using HepaRG (AID 2283519)
Procedure, shortened: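 HepaRG, human; 48 h dosing, 8 conc. (max 100 uM, half-log), duplicate, 0.5% DMSO. Readout: MMP3 transcript by Fluidigm TaqMan qRT-PCR, ACTB/GAPDH/POLR2A-normalised. Gain or loss fitted vs DMSO.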

[6] = read-out: Paternally Expressed 10 (PEG10), PEG10 (gene 23089); assay: LTEA_HepaRG_PEG10: Life Technologies and Expression Analysis (LTEA) Assay for Paternally Expressed 10 (PEG10) using HepaRG (AID 2283520)
Procedure, shortened: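 Differentiated HepaRG cells exposed 48 h in serum-free induction medium to eight half-log concentrations topping at 100 uM, 0.5% DMSO, in duplicate. PEG10 mRNA quantified by TaqMan qRT-PCR, normalized to ACTB, GAPDH and POLR2A; bidirectional fit versus DMSO.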

[7] = read-out: Protein phosphatase 2A (PPP2R4), PTPA (gene 5524); assay: LTEA_HepaRG_PPP2R4: Life Technologies and Expression Analysis (LTEA) Assay for Protein phosphatase 2A (PPP2R4) using HepaRG (AID 2283522)
Procedure, shortened: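 Differentiated human HepaRG cells in serum-free induction medium were exposed 48 h to 8 concentrations (top 100 µM, half-log steps, duplicate) in 0.5% DMSO. PPP2R4 mRNA was measured by TaqMan qRT-PCR, normalised to ACTB, GAPDH and POLR2A, and fitted bidirectionally versus DMSO.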

[8] = read-out: Phosphatase and tensin (PTEN), PTEN (gene 5728); assay: LTEA_HepaRG_PTEN: Life Technologies and Expression Analysis (LTEA) Assay for Phosphatase and tensin (PTEN) using HepaRG (AID 2283523)
Procedure, shortened: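 Read-out is PTEN transcript level by multiplexed TaqMan qRT-PCR after 48 h chemical treatment of human HepaRG cultures in serum-free induction medium. Concentrations spanned 100 uM downward in half-log steps, 0.5% DMSO throughout; activity fitted in both directions against vehicle.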

[9] = read-out: solute carrier (SLC22A1), SLC22A1 (gene 6580); assay: LTEA_HepaRG_SLC22A1: Life Technologies and Expression Analysis (LTEA) Assay for solute carrier (SLC22A1) using HepaRG (AID 2283524)
Procedure, shortened: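 HepaRG (human liver line), 48 h dosing in serum-free induction medium; 8 conc., half-log down from 100 uM, 0.5% DMSO vehicle, duplicates. Endpoint: SLC22A1 mRNA, qRT-PCR, housekeeping-normalized; gain/loss fit vs DMSO.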

[10] = read-out: Pyruvate Dehydrogenase Kinase 4 (PDK4), PDK4 (gene 5166); assay: LTEA_HepaRG_PDK4: Life Technologies and Expression Analysis (LTEA) Assay for Pyruvate Dehydrogenase Kinase 4 (PDK4) using HepaRG (AID 2283525)
Procedure, shortened: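 In this multiplexed human HepaRG expression assay, cells are treated 48 h with test chemicals across an eight-point range starting at 100 uM. PDK4 mRNA changes, normalized to ACTB/GAPDH/POLR2A, are fitted in both directions relative to vehicle.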

[11] = read-out: NAD(P)H dehydrogenase [quinone] 1 (NQO1), NQO1 (gene 1728); assay: LTEA_HepaRG_NQO1: Life Technologies and Expression Analysis (LTEA) Assay for NAD(P)H dehydrogenase [quinone] 1 (NQO1) using HepaRG (AID 2283526)
Procedure, shortened: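 Differentiated human HepaRG cells in serum-free induction medium, dosed in duplicate for 48 h at 8 half-log concentrations up to 100 uM in 0.5% DMSO. NQO1 mRNA by qRT-PCR normalized to ACTB, GAPDH, POLR2A; bidirectional fit versus DMSO baseline.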

[12] = read-out: succinate dehydrogenase complex iron sulfur subunit B (SDHB), SDHB (gene 6390); assay: LTEA_HepaRG_SDHB: Life Technologies and Expression Analysis (LTEA) Assay for succinate dehydrogenase complex iron sulfur subunit B (SDHB) using HepaRG (AID 2283528)
Procedure, shortened: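 HepaRG cells (~100,000/well, plated 48 h) exposed in duplicate for 48 h in serum-free induction medium to 8-point half-log series from 100 uM in 0.5% DMSO; mRNA by qRT-PCR normalised to ACTB, GAPDH, POLR2A; bidirectional fit versus DMSO.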

[13] = read-out: Signal transducer and activator of transcription 3 (Homo sapiens) (UniProt P40763); assay: LTEA_HepaRG_STAT3: Life Technologies and Expression Analysis (LTEA) Assay for Signal transducer and activator of transcription (STAT3) using HepaRG (AID 2283529)
Procedure, shortened: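 Read-out is STAT3 mRNA level by qRT-PCR, normalized to three housekeeping genes, in human HepaRG liver cells treated for 48 h. Concentrations ran from 100 uM downward in half-log steps; curves were fitted for gain or loss relative to 0.5% DMSO.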

[14] = read-out: solute carrier (SLCO1B1), SLCO1B1 (gene 10599); assay: LTEA_HepaRG_SLCO1B1: Life Technologies and Expression Analysis (LTEA) Assay for solute carrier (SLCO1B1) using HepaRG (AID 2283530)
Procedure, shortened: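 SLCO1B1 transcript levels were quantified by TaqMan qRT-PCR using three housekeeping genes for normalization. This followed 48 h chemical exposure (100 uM top, half-log, 8 points, 0.5% DMSO) of HepaRG liver cells, with gain or loss fitted relative to DMSO.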

[15] = read-out: sulfotransferase 2A1 (SULT2A1), SULT2A1 (gene 6822); assay: LTEA_HepaRG_SULT2A1: Life Technologies and Expression Analysis (LTEA) Assay for sulfotransferase 2A1 (SULT2A1) using HepaRG (AID 2283531)
Procedure, shortened: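 Expression change of SULT2A1, by qRT-PCR with three housekeeping-gene normalization, was scored bidirectionally versus DMSO. Cells: differentiated HepaRG, dosed in duplicate for 48 h across 8 points, highest 100 µM, half-log dilution, 0.5% DMSO.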

[16] = read-out: Transforming Growth Factor (TGFA), TGFA (gene 7039); assay: LTEA_HepaRG_TGFA: Life Technologies and Expression Analysis (LTEA) Assay for Transforming Growth Factor (TGFA) using HepaRG (AID 2283532)
Procedure, shortened: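 HepaRG (human liver line), 48 h exposure, 8 conc. half-log down from 100 uM, 0.5% DMSO vehicle, duplicates; serum-free induction medium. TGFA mRNA by TaqMan qRT-PCR, ACTB/GAPDH/POLR2A normalization; gain/loss fit vs DMSO.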

[17] = read-out: Transforming Growth Factor (TGFB1), TGFB1 (gene 7040); assay: LTEA_HepaRG_TGFB1: Life Technologies and Expression Analysis (LTEA) Assay for Transforming Growth Factor (TGFB1) Transporter using HepaRG (AID 2283533)
Procedure, shortened: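 TGFB1 transcript measured by qRT-PCR with normalisation to three housekeeping genes (ACTB, GAPDH, POLR2A); human HepaRG line treated in duplicate for 48 hr with an 8-point series topping at 100 uM, 0.5% DMSO vehicle, bidirectionally fitted.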

[18] = read-out: Nuclear factor NF-kappa-B p105 subunit (Homo sapiens) (UniProt P19838); assay: LTEA_HepaRG_NFKB1: Life Technologies and Expression Analysis (LTEA) Assay for Nuclear Factor Kappa B Subunit 1 (NFKB1) using HepaRG (AID 2283521)
Procedure, shortened: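 Differentiated human HepaRG cells in serum-free induction medium with 0.5% DMSO were exposed for 48 h to eight half-log concentrations, top 100 uM, in duplicate. NFKB1 mRNA measured by Fluidigm TaqMan qRT-PCR, normalised to ACTB, GAPDH and POLR2A; bidirectional fit versus DMSO.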

[19] = read-out: Nuclear factor erythroid 2-related factor 2 (Homo sapiens) (UniProt Q16236); assay: LTEA_HepaRG_NFE2L2: Life Technologies and Expression Analysis (LTEA) Assay for Nuclear factor erythroid 2-related factor 2 (NFE2L2) Transcription Factor using HepaRG (AID 2283527);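 note: TaqMan qRT-PCR transcript level normalised to ACTB GAPDH and POLR2A housekeeping genes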
Procedure, shortened: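 Transcript level of NFE2L2 is the read-out, measured by microfluidic TaqMan qRT-PCR and normalized to three housekeeping genes. Human HepaRG cultures received test chemical for 48 h at up to 100 uM in half-log steps. Gain or loss of signal is fitted relative to 0.5% DMSO.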

Measured: AC50

Nuclear factor NF-kappa-B p105 subunit (Homo sapiens), sequence (P19838 whole entry, looked up): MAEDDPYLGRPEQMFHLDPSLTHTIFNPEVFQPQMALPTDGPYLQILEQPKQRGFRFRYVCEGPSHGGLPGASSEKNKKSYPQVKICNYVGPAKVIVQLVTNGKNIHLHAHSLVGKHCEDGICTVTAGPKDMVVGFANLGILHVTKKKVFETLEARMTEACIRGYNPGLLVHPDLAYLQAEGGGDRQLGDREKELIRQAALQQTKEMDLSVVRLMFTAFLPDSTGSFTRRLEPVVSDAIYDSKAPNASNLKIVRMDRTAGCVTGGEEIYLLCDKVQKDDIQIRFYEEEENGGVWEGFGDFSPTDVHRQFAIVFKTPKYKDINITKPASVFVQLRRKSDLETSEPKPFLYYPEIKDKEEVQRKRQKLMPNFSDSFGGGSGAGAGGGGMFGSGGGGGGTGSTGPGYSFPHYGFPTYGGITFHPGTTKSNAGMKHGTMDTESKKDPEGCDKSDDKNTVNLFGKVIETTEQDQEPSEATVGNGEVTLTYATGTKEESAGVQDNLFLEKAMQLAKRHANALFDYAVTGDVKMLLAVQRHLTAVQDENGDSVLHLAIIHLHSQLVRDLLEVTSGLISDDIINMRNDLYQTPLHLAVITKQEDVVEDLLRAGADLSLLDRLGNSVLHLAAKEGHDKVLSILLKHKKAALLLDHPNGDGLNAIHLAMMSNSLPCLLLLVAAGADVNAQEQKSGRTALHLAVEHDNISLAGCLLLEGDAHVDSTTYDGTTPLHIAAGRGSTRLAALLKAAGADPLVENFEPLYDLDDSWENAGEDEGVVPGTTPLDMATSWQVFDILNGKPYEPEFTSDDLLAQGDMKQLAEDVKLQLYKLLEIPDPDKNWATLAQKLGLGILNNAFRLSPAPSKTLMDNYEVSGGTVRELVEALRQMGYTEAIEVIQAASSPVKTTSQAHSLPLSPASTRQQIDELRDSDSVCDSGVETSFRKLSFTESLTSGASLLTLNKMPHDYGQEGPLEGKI
Signal transducer and activator of transcription 3 (Homo sapiens), sequence (P40763 whole entry, looked up): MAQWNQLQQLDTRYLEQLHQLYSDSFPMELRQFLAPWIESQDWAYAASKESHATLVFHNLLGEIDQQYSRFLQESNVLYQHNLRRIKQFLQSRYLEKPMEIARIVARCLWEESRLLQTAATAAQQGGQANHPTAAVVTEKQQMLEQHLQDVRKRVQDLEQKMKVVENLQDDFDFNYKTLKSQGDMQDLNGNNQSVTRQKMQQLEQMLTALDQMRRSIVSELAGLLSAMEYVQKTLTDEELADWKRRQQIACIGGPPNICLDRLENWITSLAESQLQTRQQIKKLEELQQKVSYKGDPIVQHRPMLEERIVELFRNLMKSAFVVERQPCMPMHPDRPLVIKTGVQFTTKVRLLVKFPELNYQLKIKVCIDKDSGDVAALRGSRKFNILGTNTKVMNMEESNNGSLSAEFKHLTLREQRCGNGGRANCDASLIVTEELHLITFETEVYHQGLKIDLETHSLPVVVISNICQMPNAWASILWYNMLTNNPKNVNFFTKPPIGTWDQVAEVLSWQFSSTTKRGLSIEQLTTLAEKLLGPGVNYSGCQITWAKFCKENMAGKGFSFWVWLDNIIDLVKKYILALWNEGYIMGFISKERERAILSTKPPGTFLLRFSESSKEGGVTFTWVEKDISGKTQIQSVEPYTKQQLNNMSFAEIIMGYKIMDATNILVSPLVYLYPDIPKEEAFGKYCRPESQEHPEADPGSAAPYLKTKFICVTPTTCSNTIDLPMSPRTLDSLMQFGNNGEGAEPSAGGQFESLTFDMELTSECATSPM
Nuclear factor erythroid 2-related factor 2 (Homo sapiens), sequence (Q16236 whole entry, looked up): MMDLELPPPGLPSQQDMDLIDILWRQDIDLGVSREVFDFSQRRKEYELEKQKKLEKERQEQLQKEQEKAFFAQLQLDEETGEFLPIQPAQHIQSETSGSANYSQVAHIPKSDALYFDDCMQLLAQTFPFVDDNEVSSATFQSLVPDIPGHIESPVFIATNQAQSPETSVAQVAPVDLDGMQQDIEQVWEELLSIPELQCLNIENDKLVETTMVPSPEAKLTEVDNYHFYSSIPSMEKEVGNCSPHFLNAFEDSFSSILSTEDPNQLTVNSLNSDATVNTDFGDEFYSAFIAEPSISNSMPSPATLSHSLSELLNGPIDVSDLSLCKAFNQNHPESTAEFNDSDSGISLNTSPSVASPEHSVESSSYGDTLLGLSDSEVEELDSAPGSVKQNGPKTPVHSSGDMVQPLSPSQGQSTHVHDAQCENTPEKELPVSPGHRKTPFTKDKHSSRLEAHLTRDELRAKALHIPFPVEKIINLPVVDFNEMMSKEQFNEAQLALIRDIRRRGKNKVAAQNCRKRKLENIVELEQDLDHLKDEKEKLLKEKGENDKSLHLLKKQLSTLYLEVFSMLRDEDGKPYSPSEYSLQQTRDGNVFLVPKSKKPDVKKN

Fc1ccc(Oc2ccnc3cc(Cl)cc(Cl)c23)cc1
active: [1] 78.8 µM | [6] 33.5 µM | [9] 97.8 µM | [10] 50 µM | [17] 50 µM
not listed: [18] | [19]
inactive: all other assays above

CCOc1cc(Oc2ccc(C(F)(F)F)cc2Cl)ccc1[N+](=O)[O-]
inactive: [5] | [18] | [7] | [8] | [10] | [11] | [12] | [13]
active: [1] 34.9 µM | [2] 21.4 µM | [3] 37 µM | [4] 50 µM | MYC, MYC (gene 4609) 28.4 µM | [9] 38.6 µM | [14] 20.6 µM | [15] 35.3 µM | [17] 19 µM

Oc1ccccc1-c1ccccc1
not listed: [2] | [6] | [16] | [18] | [19]
inactive: all other assays above

CCCCC(CC)COC(=O)c1ccccc1C(=O)OCC(CC)CCCC (configuration not stated)
not listed: [6] | [16] | [19]
inactive: all other assays above

CCON=C(CC)C1=C(O)CC(c2c(C)cc(C)cc2C)CC1=O (configuration not stated)
not listed: [6] | [16] | [19]
inactive: all other assays above

Cc1cc(Cl)ccc1OCC(=O)O
active: [10] 35.5 µM | [15] 85.8 µM
not listed: [6] | [18]
inactive: all other assays above
